Data on 4 compounds can be found in PubChem BioAssay (EPA / NIEHS).

Assay [1] can be described thus: ATG_E_Box_CIS: Attagene CIS-FACTORIAL HepG2 Assay for human Enhancer Box (E-box) (AID 2282936). Particulars: HepG2 E-box cis-reporter transcription, actives raise or lower the signal. The method in brief: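 DMSO served as negative control and baseline for bidirectional fitting. Human hepatoma HepG2 cells, transiently transfected with cis-reporter constructs, were dosed 24 h; reporter mRNA read by RT-PCR and capillary electrophoresis.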

Assay [2] is described as follows: ATG_M_61_CIS: Attagene CIS-FACTORIAL HepG2 Assay for M61 Transcription Factor (Internal Marker) (AID 2282937). The conditions noted are these: HepG2 Attagene CIS-FACTORIAL M61 internal marker reporter; actives raise or lower the signal. The procedure, abridged: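 HepG2 cells transiently transfected with multiplexed cis-promoter reporter units reporting endogenous transcription factor activity, measured 24 h after dosing. Reporter mRNA quantified by RT-PCR and capillary electrophoresis; bidirectional fit against DMSO baseline.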

Assay [3] in a line: ATG_EGR_CIS: Attagene CIS-FACTORIAL HepG2 Assay for human Early Growth Response 1 (EGR1) (AID 2282938). The conditions noted are these: HepG2 Attagene CIS-FACTORIAL EGR reporter mRNA; actives raise or lower the signal. The method in brief:
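HepG2 cells transiently transfected with cis-element-driven multiplexed reporter units, dosed for 24 h. EGR1-element reporter mRNA quantified by RT-PCR, 6-FAM labelling, HpaI digestion and capillary electrophoresis; bidirectional fit versus DMSO.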

Assay [4] in a line: ATG_M_19_CIS: Attagene CIS-FACTORIAL HepG2 Assay for M19 Transcription Factor (Internal Marker) (AID 2282939). Particulars: HepG2 Attagene CIS-FACTORIAL M19 internal marker reporter; actives raise or lower the signal. The procedure, abridged:
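Following a 24 h exposure, RNA from transfected HepG2 cells was reverse-transcribed, PCR-amplified with reporter-specific primers, end-labelled with 6-FAM and HpaI-digested before capillary separation. Values represent gain or loss versus DMSO.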

Assay [5] can be described thus: ATG_ERE_CIS: Attagene CIS-FACTORIAL HepG2 Assay for Estrogen Response Element (ERE) (AID 2282940). Particulars: HepG2 ERE cis-reporter, Attagene RNA transcript; actives raise or lower the signal. The method in brief: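 HepG2, transient cis-reporter units, 24 h exposure. RNA isolated, oligo(dT) RT, reporter-specific PCR, FAM extension, HpaI cut, CE detection. Gain/loss-of-signal vs DMSO.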

Assay [6] can be described thus: ATG_Ets_CIS: Attagene CIS-FACTORIAL HepG2 Assay for human Erythroblast Transformation Specific (ETS) (AID 2282941). Particulars: HepG2 ETS cis-reporter transcription, actives raise or lower the signal. The method in brief: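 HepG2 cells transfected with multiple cis-regulated reporter units measuring endogenous ETS-driven transcription, 24 h after dosing. Reporter mRNA quantified by RT-PCR with capillary electrophoresis; bidirectional fit relative to DMSO.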

Assay [7] concerns the target Hepatocyte nuclear factor 3-beta (Homo sapiens) (UniProt Q9Y261). Kind of assay: ATG_FoxA2_CIS: Attagene CIS-FACTORIAL HepG2 Assay for human Forkhead box A2 (FOXA2) (AID 2282942). Particulars: HepG2 cis-reporter transcription factor activity, 24 h; actives raise or lower the signal. The procedure, abridged: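 HepG2 transiently transfected with a multiplexed cis-promoter reporter library read endogenous FOXA2 activity. After 24 h compound exposure, reporter mRNA was quantified by RT-PCR, HpaI digestion and capillary electrophoresis. Bidirectional fit against DMSO.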

The nature of assay [8]: ATG_FoxO_CIS: Attagene CIS-FACTORIAL HepG2 Assay for human Forkhead box O (FoxO) (AID 2282943). Particulars: HepG2 Attagene cis-reporter, FoxO element, mRNA; actives raise or lower the signal. The procedure, abridged: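 Endogenous transcription factor activity read from multiplexed cis-promoter reporter transcripts in transiently transfected HepG2, 24 h after dosing. Reporter RNA measured via RT-PCR plus capillary electrophoresis of FAM-labeled products; gain or loss relative to DMSO.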

The nature of assay [9]: ATG_GATA_CIS: Attagene CIS-FACTORIAL HepG2 Assay for human GATA Binding Protein (AID 2282944). The conditions noted are these: HepG2 GATA cis-element reporter, Attagene multiplex mRNA; actives raise or lower the signal. The procedure, abridged:
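DMSO serves as negative control and baseline for bidirectional fitting of reporter mRNA changes. HepG2 cells bearing transiently transfected cis-promoter reporters were exposed 24 h; transcripts detected via RT-PCR and capillary electrophoresis.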

Assay [10] can be described thus: ATG_GLI_CIS: Attagene CIS-FACTORIAL HepG2 Assay for human Zinc Finger Protein GLI1 (AID 2282945). Particulars: HepG2, Attagene cis-factorial reporter mRNA, GLI element; actives raise or lower the signal. The procedure, abridged:
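Bidirectional curve fits relative to DMSO, using reporter mRNA levels from RT-PCR plus capillary electrophoresis. Cells were HepG2 transiently carrying cis-regulated reporter constructs, harvested 24 h after dosing.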

Assay [11] concerns the target Bile acid receptor (Homo sapiens) (UniProt Q96RI1). Kind of assay: ATG_IR1_CIS: Attagene CIS-FACTORIAL HepG2 Assay for human Nuclear Receptor Subfamily 1 Group H Member 4 (NR1H4), IR1 submotif (AID 2282946). The conditions noted are these: IR1 reporter transcription, actives raise or lower the signal. The method in brief:
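Cells (human HepG2) carry transiently transfected cis-promoter reporter transcription units. Compounds are incubated 24 h, total RNA is reverse-transcribed and amplified, and labelled fragments are resolved by capillary electrophoresis. Curves use DMSO as baseline.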

Assay [12] is described as follows: ATG_GRE_CIS: Attagene CIS-FACTORIAL HepG2 Assay for human Glucocorticoid Response Elements (GRE) (AID 2282947). The conditions noted are these: HepG2 GRE cis-reporter, Attagene multiplex mRNA; actives raise or lower the signal. The method in brief: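 Assay uses human hepatoma HepG2 cells transfected with cis-promoter reporter units, exposed 24 h. mRNA from reporters detected by RT-PCR plus capillary electrophoresis; DMSO serves as negative control and baseline.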

Assay [13] in a line: ATG_ISRE_CIS: Attagene CIS-FACTORIAL HepG2 Assay for human Interferon Regulatory Factor 1 (IRF1) binding to an Interferon-Stimulated Response Element (ISRE) (AID 2282948). The conditions noted are these: HepG2 ISRE cis-reporter (Attagene), mRNA transcription readout; actives raise or lower the signal. The method in brief: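 Transiently transfected HepG2 cells carrying cis-element reporter units, dosed 24 hours. Reporter mRNA quantified by RT-PCR, fluorescent primer extension, HpaI digestion and capillary electrophoresis. Bidirectional fitting relative to DMSO.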

Assay [14] is described as follows: ATG_M_32_CIS: Attagene CIS-FACTORIAL HepG2 Assay for M32 Transcription Factor (Internal Marker) (AID 2282949).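 Note: background control marker of the multiplexed CIS panel rather than a real target.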 The conditions noted are these: HepG2 Attagene cis-factorial M32 reporter, mRNA; actives raise or lower the signal. The procedure, abridged:
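Following 24 h chemical exposure of HepG2 cells transiently expressing cis-promoter reporter constructs, reporter transcript levels were determined by RT-PCR with fluorescent labelling and capillary electrophoresis, then fitted bidirectionally against DMSO.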

Assay [15] in a line: ATG_M_06_CIS: Attagene CIS-FACTORIAL HepG2 Assay for M06 Transcription Factor (Internal Marker) (AID 2282950). Particulars: HepG2 Attagene CIS-FACTORIAL M06 internal marker reporter; actives raise or lower the signal. The procedure, abridged: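 Fluorescence-labelled RT-PCR products from cis-promoter reporter units, cut with HpaI and resolved by capillary electrophoresis, give the signal. Cells are human HepG2, dosed for 24 h. Serves as background control, fitted relative to DMSO.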

In assay [16] the target is Hypoxia-inducible factor 1-alpha (Homo sapiens) (UniProt Q16665). The experiment in a line: ATG_HIF1a_CIS: Attagene CIS-FACTORIAL HepG2 Assay for human Hypoxia Inducible Factor 1 (HIF1A) (AID 2282951). Particulars: HepG2 Attagene cis-factorial HIF1a reporter transcription; actives raise or lower the signal. The procedure, abridged: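 HepG2 cells transiently transfected with multiple cis-regulated reporter transcription units measure endogenous transcription factor activity. After 24 h exposure, reporter mRNA is quantified by RT-PCR with 6-FAM labelling, HpaI digestion and capillary electrophoresis. Bidirectional fitting against DMSO.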

The target in assay [17] is Hepatocyte nuclear factor 6 (Homo sapiens) (UniProt Q9UBC0). Kind of assay: ATG_HNF6_CIS: Attagene CIS-FACTORIAL HepG2 Assay for human Hepatocyte Nuclear Factor 6 (HNF6) (AID 2282952). Particulars: HepG2 Attagene cis-factorial HNF6 reporter transcription; actives raise or lower the signal. The procedure, abridged: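 HepG2 cells transiently transfected with cis-element-driven multiple reporter transcription units, dosed 24 h; reporter mRNA quantified by RT-PCR, FAM primer extension, HpaI digestion and capillary electrophoresis; bidirectional fit versus DMSO baseline.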

Assay [18] in a line: ATG_MRE_CIS: Attagene CIS-FACTORIAL HepG2 Assay for human Metal Responsive Element (MRE) (AID 2282954). The conditions noted are these: HepG2 MRE cis-reporter transcription, Attagene multiplex; actives raise or lower the signal. The procedure, abridged: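 After a 24 h chemical exposure, transiently transfected HepG2 cells yield RNA whose reporter sequences are amplified, FAM-labelled and sized by capillary electrophoresis. Curves are fitted bidirectionally relative to DMSO.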

Assay [19] in a line: ATG_PBREM_CIS: Attagene CIS-FACTORIAL HepG2 Assay for human Phenobarbital-responsive Enhancer Module (PBREM) (AID 2282955). The conditions noted are these: HepG2 PBREM cis-reporter, Attagene multiplexed transcription; actives raise or lower the signal. The procedure, abridged: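 HepG2 cells transiently transfected with multiple cis-regulated reporter units measure endogenous transcription factor activity; 24 h compound exposure. Reporter mRNA quantified by RT-PCR, fluorescent labelling, HpaI digestion and capillary electrophoresis; bidirectional fit versus DMSO.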

The target of assay [20] is Heat shock factor protein 1 (Homo sapiens) (UniProt Q00613). The experiment in a line: ATG_HSE_CIS: Attagene CIS-FACTORIAL HepG2 Assay for human Heat Shock Transcription Factor 1 (HSE) (AID 2282953). Particulars: HepG2 HSE cis-reporter, Attagene RNA transcription; actives raise or lower the signal. The procedure, abridged: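 After a 24 h incubation with test chemical, transfected HepG2 cells were harvested for RNA; reporter transcripts were measured by RT-PCR and capillary electrophoresis. Values reflect gain or loss of signal relative to DMSO.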

The source made the active and inactive calls. Rule for the calls: active = hit-call score of the fitted dose curve at least 0.9, where 1 is the maximum; inactive = score below 0.9.

Sequence of Bile acid receptor (Homo sapiens) (Q96RI1 whole entry, looked up, the tested form may be a part): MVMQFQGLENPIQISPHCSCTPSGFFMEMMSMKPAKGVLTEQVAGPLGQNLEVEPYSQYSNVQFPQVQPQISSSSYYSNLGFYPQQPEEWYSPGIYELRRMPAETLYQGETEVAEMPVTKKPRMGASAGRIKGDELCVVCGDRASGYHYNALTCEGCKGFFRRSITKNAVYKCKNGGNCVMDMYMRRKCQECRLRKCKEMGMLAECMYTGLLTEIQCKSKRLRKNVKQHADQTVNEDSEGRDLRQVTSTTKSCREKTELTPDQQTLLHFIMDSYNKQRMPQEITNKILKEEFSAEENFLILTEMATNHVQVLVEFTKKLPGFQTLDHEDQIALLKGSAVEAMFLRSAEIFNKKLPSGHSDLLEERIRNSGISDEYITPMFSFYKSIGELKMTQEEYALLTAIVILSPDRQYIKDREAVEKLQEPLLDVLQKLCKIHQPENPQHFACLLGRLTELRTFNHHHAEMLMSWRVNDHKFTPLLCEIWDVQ
Sequence of Hepatocyte nuclear factor 3-beta (Homo sapiens) (Q9Y261 whole entry, looked up): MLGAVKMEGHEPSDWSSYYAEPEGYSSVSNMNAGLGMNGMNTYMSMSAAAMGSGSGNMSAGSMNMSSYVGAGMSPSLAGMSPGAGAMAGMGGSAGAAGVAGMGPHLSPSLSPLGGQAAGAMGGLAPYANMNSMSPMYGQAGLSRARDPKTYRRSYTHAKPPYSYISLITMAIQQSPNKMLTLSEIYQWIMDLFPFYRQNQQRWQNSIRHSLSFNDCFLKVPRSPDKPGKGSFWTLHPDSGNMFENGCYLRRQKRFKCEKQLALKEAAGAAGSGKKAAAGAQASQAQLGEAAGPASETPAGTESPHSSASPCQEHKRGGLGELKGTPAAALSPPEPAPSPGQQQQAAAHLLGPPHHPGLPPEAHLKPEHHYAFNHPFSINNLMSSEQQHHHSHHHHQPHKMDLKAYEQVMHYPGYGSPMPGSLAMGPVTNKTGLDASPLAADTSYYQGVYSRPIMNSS
Sequence of Heat shock factor protein 1 (Homo sapiens) (Q00613 whole entry, looked up): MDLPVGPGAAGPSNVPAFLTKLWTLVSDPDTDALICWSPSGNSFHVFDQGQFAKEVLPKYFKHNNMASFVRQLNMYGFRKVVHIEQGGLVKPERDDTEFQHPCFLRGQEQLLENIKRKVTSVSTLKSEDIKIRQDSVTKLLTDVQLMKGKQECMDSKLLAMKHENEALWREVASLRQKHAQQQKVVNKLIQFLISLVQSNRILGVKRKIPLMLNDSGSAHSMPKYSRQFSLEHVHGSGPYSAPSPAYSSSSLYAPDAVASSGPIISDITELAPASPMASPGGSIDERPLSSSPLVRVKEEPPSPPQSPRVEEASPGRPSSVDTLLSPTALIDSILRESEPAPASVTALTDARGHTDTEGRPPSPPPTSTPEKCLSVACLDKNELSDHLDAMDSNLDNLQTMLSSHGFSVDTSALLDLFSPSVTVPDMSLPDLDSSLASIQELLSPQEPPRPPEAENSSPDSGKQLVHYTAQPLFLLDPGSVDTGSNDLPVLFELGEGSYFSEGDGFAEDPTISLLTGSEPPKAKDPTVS
Sequence of Hepatocyte nuclear factor 6 (Homo sapiens) (Q9UBC0 whole entry, looked up): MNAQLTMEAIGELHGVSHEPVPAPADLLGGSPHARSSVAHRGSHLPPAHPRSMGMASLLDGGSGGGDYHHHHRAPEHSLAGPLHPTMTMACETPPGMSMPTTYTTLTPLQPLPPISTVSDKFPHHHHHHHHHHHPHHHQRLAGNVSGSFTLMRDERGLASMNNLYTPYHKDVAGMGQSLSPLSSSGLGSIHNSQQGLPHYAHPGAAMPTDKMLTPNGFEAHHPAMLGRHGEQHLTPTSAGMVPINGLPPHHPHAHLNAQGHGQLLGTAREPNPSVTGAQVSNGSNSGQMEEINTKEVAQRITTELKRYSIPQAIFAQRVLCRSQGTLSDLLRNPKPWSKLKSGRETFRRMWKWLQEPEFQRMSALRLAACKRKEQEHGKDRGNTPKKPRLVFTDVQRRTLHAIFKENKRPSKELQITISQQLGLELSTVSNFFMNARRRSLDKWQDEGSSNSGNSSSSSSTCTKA
Sequence of Hypoxia-inducible factor 1-alpha (Homo sapiens) (Q16665 whole entry, looked up): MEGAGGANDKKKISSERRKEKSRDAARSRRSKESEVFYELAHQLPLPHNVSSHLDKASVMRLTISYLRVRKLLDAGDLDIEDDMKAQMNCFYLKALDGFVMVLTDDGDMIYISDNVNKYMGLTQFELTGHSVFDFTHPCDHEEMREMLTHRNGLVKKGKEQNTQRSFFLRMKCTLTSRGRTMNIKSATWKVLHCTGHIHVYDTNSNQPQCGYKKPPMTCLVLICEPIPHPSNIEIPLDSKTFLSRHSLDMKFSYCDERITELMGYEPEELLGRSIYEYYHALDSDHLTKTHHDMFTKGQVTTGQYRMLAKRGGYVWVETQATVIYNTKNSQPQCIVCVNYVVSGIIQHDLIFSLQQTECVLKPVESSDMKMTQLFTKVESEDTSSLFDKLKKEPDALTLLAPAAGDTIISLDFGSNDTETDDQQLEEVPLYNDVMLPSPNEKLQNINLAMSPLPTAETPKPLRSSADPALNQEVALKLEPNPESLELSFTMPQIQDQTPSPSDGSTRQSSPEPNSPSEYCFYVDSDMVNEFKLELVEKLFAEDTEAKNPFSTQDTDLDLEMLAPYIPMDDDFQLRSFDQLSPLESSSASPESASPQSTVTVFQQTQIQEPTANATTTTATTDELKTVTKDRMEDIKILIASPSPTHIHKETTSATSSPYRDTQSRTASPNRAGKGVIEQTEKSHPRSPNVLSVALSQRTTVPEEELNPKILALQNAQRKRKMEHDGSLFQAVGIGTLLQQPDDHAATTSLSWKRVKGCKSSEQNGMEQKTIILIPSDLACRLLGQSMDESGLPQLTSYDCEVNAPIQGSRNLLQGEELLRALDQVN

In the case of `Nc1ccc(Oc2ccc(N)c(N)c2)cc1`, the outcome in assay [1], in assay [2], in assay [3], in assay [4], in assay [5] and in assay [6] was inactive. In addition, the compound was called inactive in assay [7], in [8], in assay [9], in [10], in assay [11] and in assay [12]. In addition, the call in assay [13], in [14], in assay [15], in [16], in assay [17] and in [18] was inactive. Further, the outcome in assay [19] was inactive.

Regarding `CC(C)(C)c1n[nH]c(=O)n(N)c1=O`, the result in [1], in assay [2], in assay [3], in assay [4], in assay [5] and in [6] was inactive. The call in [7], in [8], in assay [9], in assay [10], in assay [11] and in assay [12] was inactive. In addition, the call in assay [13], in [14], in [15], in assay [16], in assay [17] and in [20] was inactive. The compound was classed as inactive in assay [18].

In the case of `C[Si](C)(C)O[Si](O)(O)O`, the outcome in assay [1], in assay [2], in assay [3], in [4], in assay [5] and in assay [6] was inactive. For the same compound, the compound was classed as inactive in [7], in [8], in [9], in assay [10], in [11] and in assay [12]. Also, the compound was called inactive in assay [13], in [14], in [16], in assay [17], in assay [20] and in assay [18].

As to `Cc1cccc(N(C)C(=S)Oc2ccc3ccccc3c2)c1`, the outcome in assay [1], in [2], in [3], in assay [4], in [6] and in assay [7] was inactive. Further, the call in assay [8], in assay [9], in [10], in assay [11], in [12] and in assay [13] was inactive. Further, the result in assay [14], in assay [15], in [17] and in assay [20] was inactive. The values for the AC50 in assay [5], in [18] and in assay [19] were 25.3 µM (active), 1.89 µM (active) and 2.06 µM (active), respectively.
